Pol beta inh – qHTS Assay for Inhibitors of DNA Polymerase Beta | P06746 | Pol beta primer extension/strand displacement, fluorescence kinetic | Potency, µM (doses to about 114 µM), without a hit: top-dose activity change, negative = inhibition, usual class: inhibitors | 1.3% of 340,000 active | AID 485314, 2010; also: potency is read from the fitted curve at half-maximal effect; % is scaled to controls: 0 for no effect and ±100 for the full control effect
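Preincubation: enzyme (10 nM) with compound, 15 min, RT. Reaction: substrate added to 50 nM final. Reads: 0 and 10 min. Analysis: normalized, Hill fit.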
PI5P4K alpha inh – qHTS for Inhibitors of phosphatidylinositol 5-phosphate 4-kinase (PI5P4K); Phosphatidylinositol 5-phosphate 4-kinase type-2 alpha (Homo sapiens), P48426; PI5P4Kalpha enzyme, ADP-Glo luminescence, 60 min; hits give low values; max response, %; 1.2% of 330,000 active; active = max response of -50% or lower; inconclusive = between -30% and -50%; inactive = -30% or higher; also: value at the top dose of about 77 µM; % is scaled to controls: 0 for no effect and ±100 for the full control effect
Target sequence (P48426 whole entry, looked up): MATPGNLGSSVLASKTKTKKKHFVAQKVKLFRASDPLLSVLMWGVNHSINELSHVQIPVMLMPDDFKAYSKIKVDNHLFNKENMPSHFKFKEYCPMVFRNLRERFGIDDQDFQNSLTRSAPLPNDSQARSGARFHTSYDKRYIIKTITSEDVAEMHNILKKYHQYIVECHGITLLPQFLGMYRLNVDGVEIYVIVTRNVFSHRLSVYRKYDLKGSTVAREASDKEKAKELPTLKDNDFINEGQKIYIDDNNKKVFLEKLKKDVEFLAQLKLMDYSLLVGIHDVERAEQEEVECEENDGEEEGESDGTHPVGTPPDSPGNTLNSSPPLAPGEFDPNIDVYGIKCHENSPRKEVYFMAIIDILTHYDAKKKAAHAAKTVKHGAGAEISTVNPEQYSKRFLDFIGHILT
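Enzyme plus substrate dispensed, test compounds pinned in, then ATP (5 microM final) added. After 60 min at RT, ADP-Glo reagent 1 for 45 min and reagent 2 for 30 min preceded luminescence imaging.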
POLI inh – qHTS for Inhibitors of Polymerase Iota; Pol iota fluorescent replication assay, 10 min; Potency, µM (series often up to 115 µM), for the others: at the top dose activity, negative = inhibition, most hits filed as inhibitors; 1% of 390,000 active; also: potency is read from the fitted curve at half-maximal effect
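Fluorescent replication assay read twice, at 0 min and 10 min after adding 50 nM (final) substrate. Enzyme (10 nM) and compounds were first incubated 15 min at room temperature; enzyme-free buffer wells were negative controls.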
ALOX12 inh – Primary qHTS assay for inhibitors of human arachidonate 12S-lipoxygenase (ALOX12): Round 2; purified 12hLO, xylenol orange hydroperoxide absorbance; Potency, µM (series often up to 108 µM), for inactives: at the top dose activity change, negative = inhibition, hits mostly inhibitors; 1.1% of 580,000 active; also: potency is read from the fitted curve at half-maximal effect; % is scaled to controls: 0 for no effect and ±100 for the full control effect
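Purified human 12hLO (150 nM final) in 25 mM Hepes, 0.01% Triton X-100, pH 7.0 was preincubated 15 min at room temperature with compound. Then 40 uM arachidonic acid was added, 30 min. Hydroperoxide was read by Fe-XO absorbance ratio 573/405 nm.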
Pol kappa inh – qHTS for Inhibitors of Polymerase Kappa | DNA polymerase kappa (Homo sapiens), Q9UBT6 | purified Pol kappa, fluorescent DNA synthesis assay, 10 min | Potency, µM (highest dose often 107 µM), inactives show at the highest dose activity, negative = inhibition, actives largely listed as inhibitors | 0.53% of 400,000 active; also: potency is read from the fitted curve at half-maximal effect; % is scaled to controls: 0 for no effect and ±100 for the full control effect
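Fluorescent qHTS in 1536-well format: enzyme (10 nM) and compound sat 15 min at room temperature before 50 nM substrate (final) was added. Signal taken at 0 and 10 min; no-enzyme buffer wells were negative controls.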
Pol eta inh – qHTS for Inhibitors of Polymerase Eta; recombinant Pol eta, fluorescent DNA replication assay; Potency, µM (series often up to 114 µM), for the others: top-dose activity change, negative = inhibition, hits mostly inhibitors; 1.2% of 390,000 active; AID 588591, 2011; also: potency is read from the fitted curve at half-maximal effect; % is scaled to controls: 0 for no effect and ±100 for the full control effect
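Pol eta (10 nM) was preincubated with compounds for 15 min at room temperature, after which fluorescent replication substrate (50 nM final) was added to start the reaction. Fluorescence was read kinetically at 0 and 10 min.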
* hit, by the source's call; ? = inconclusive; / = no result given; ! = not confirmed by another sample; [ ] = another dose, or the depositor's remark. The list is not random: actives were taken first. Their share in the collection is about 2.9%. Unless noted, calls follow the shape of the dose curve; as a rule, active = well fitted inhibition curve with a large enough effect; inconclusive = small, poorly fitted or top-dose-only effect, or another doubt; inactive = no such curve, though single readings can be large or run the other way.

SMILES	Pol beta inh	PI5P4K alpha inh	POLI inh	ALOX12 inh	Pol kappa inh	Pol eta inh
CCOC(=O)N1CCC(N2Cc3cccc(C(=O)NCc4ccc(OC)cc4)c3C2=O)CC1	16µM*	/	/	/	/	/
Cc1ccc(NC(=O)C(=O)c2c(C)n(C)c3ccccc23)cc1F	/	/	/	-1%	/	/
COc1cc(OC)cc(C(=O)N2CCC3(CC2)NC(=O)N(c2cccc(F)c2)N3)c1	/	/	/	2.8µM*	/	/
O=C(Nc1cccc(C(F)(F)F)c1)O[C@@H]1CO[C@H]2[C@@H]1OC[C@@H]2NC(=S)NC1CCCCC1	/	/	/	45µM*	/	/
CN(C)c1cc(-c2cccc(NS(C)(=O)=O)c2)ncn1	/	/	/	35µM*	2%[60.1 µM]	/
CCc1nnc(NS(=O)(=O)c2ccc(NC(=S)Nc3ccc(F)cc3)cc2)s1	42%	8	-10%	?	-15%	-5%
Cc1ccc(/C=C(/C#N)c2ccc(C(F)(F)F)cn2)cc1	/	/	/	-1%	/	/
O=c1c(-c2ccco2)[n+]([O-])c2ccccc2n1OCc1ccccc1	?	?	?	40µM*	5%	6%
Cc1c(CCC(=O)O)c(=O)oc2cc(OCc3cccc(F)c3)ccc12	12%	2	30%	34%	0%	-1%
COc1ccccc1NC(=O)CSc1nc(N2CCOCC2)c2c(c1C#N)CC(C)(C)OC2	/	/	/	5%	/	/
COc1cc(NS(=O)(=O)c2ccc(NC(=S)NC(=O)c3sc4ccccc4c3Cl)cc2)ncn1	-23%	?	?	-17%	-14%	25µM*
C/C(=N/Nc1ccc(S(N)(=O)=O)cc1[N+](=O)[O-])c1ccccc1	/	/	/	-21%	/	/
Cc1csc(NC(=O)CSCC(=O)O)c1-c1nc2ccccc2s1	-23%	0	?	0%	1%	89µM*
CC(=O)Nc1cccc(NC(=S)NC(NC(=O)c2ccc(C)cc2)C(Cl)(Cl)Cl)c1 (centres undefined)	/	/	/	-83%	/	/
O=C(O)CCc1ccc(-c2ccc(Br)cc2)n1Cc1ccco1	?	/	50µM*	?	-38%	56µM*
S=c1[nH]nc(COc2ccccc2)n1/N=C/c1ccccc1Br	25%	2	98%	?	-7%	-2%
FC(F)(F)c1ccc2nc([C@H]3CCN(Cc4ccc(Cl)cc4)C3)[nH]c2c1	/	/	/	32µM*	/	/
CCOc1cccc(-c2cc(C(=O)O)c3cccc(C)c3n2)c1	/	/	/	-3%	/	/
Cn1cnc2c1c(=O)n(CC(=O)N1CC(C(=O)N3CCCCC3)Oc3ccccc31)c(=O)n2C (centres undefined)	/	/	/	25%	/	/
O=c1c(Cl)c(N/N=C/c2ccc(Br)cc2)cnn1-c1ccccc1	18µM*	-4	?	-24%	?	?
Cc1nc(SCCO)c([N+](=O)[O-])[nH]1	3%	6	155%	25µM*	-2%	-25%
CN1CCc2cccc3c2[C@H]1Cc1ccc(O)c(O)c1-3	3%	-56*!	18µM*	1.4µM*!	-6%	-1%
COC(=O)c1ccc(=O)c2nc3/c(=C/O)c(O)cc(=O)c3[nH]c12	?	-74*	?	-11%	14µM*	28µM*
CCOc1cc(OCC)cc(C(=O)NCc2ccco2)c1	-18%	5	?	-22%	-22%	7%
CCCCc1nn2c(=O)cc(COC(=O)COc3ccccc3Cl)nc2s1	/	/	/	-5%	/	/
Cc1cccc(NC(=S)NN=C2CCCC2)c1C	/	/	/	28µM*	/	/
O=C(Nc1ccc2oc(-c3ccccc3F)cc(=O)c2c1)c1ccccc1F	/	/	/	-23%	/	/
Cn1cccc1CN1CCC2(CC1)COc1ccccc1C(=O)N2	/	/	/	56µM*	/	/
Cc1ccc(NC(=O)Cn2c(O)c(N=NC(=O)c3cc4ccccc4cc3O)c3ccccc32)cc1	?	?	?	?	-29%	?
CCN(CC)C(=O)c1cc(C(=O)Nc2ccc(F)c(Cl)c2)n(C)n1	/	/	/	7%	/	/

High-throughput results (PubChem)
